VACV mCherry inh: inhibitors of vaccinia virus infection (mCherry reporter signal). Vaccinia virus mCherry reporter infection, fluorescence. Potency, µM (top dose mostly 36.5 µM), for the others: at the top dose activity change, negative = inhibition, hits mostly inhibitors. actives 0.63% (n = 310,000). AID 720579; calls by dose curve; tested in A549 cells; also: nearly all actives have a fitted effect of over 35% in size
Lassa entry inh: blocks Lassa virus binding to or entry into cells. Lassa virus pseudotype entry inhibition, cell reporter. Potency, µM (top dose mostly 37.9 µM), without a hit: at the top dose activity change, negative = inhibition, actives largely listed as inhibitors. actives 1.2% (n = 300,000). AID 540256; calls by dose curve; tested in HEK293 cells; also: nearly all actives have a fitted effect of over 50% in size
Vaccinia Venus: inhibitors of vaccinia virus (Venus reporter). Vaccinia virus Venus reporter expression, fluorescence. Potency, µM (series often up to 36.5 µM), for inactives: at the top dose activity change, negative = inhibition, usual class: inhibitors. actives 0.46% (n = 330,000). AID 720580; calls by dose curve; tested in A549 cells; also: nearly all actives have a fitted effect of over 30% in size
MARV entry inh: blocks Marburg virus binding to or entry into cells; Marburg virus pseudotyped entry inhibition, cell reporter; Potency, µM (top dose mostly 37.8 µM), without a hit: at the highest dose activity change, negative = inhibition, actives largely listed as inhibitors; actives 1.8% (n = 300,000); AID 540276; calls by dose curve; tested in HEK293 cells
* hit, by the source's call; i = inactive; ? = inconclusive; . = no result shown; ! = not active in a repeat; [ ] = remark or other dose. Sampled rows, rich in hits. Any-hit rate of the full collection: about 2.5%. % is scaled to controls: 0 for no effect and ±100 for the full control effect; potency is read from the fitted curve at half-maximal effect.

SMILES	VACV mCherry inh	Lassa entry inh	Vaccinia Venus	MARV entry inh
CCOc1ccc(-c2oc3cc(Cl)ccc3c(=O)c2O)cc1OC	28.2µM*	-7.4%[46.1 µM]	-23.8%	10.5%[46.1 µM]
COc1ccc(O[C@H]2C=C[C@@H](c3ccccc3)O[C@H]2CON=C2c3cc(OC)ccc3O[C@H](c3cccc(OC)c3)[C@H]2O)cc1	.	-31.2%[14.3 µM]	.	?
CN1CCC(C(=O)Nc2n[nH]c3nc(-c4ccc(O)cc4)c(Br)cc23)CC1	.	19.9µM*	.	.
Oc1ccc2ccccc2c1N=Nc1ccccn1	.	8.91µM*	-20.3%	?
N#C/C(=C/C=C/c1ccccc1)C(=O)Nc1ccccc1	.	?	.	2.91µM*
O=[N+]([O-])c1ccc(O)c2cccnc12	-5.5%	-0.2%[46.1 µM]	0.1%	12.9%
COc1ccc(C(=O)c2ccc(OC)c(OC)c2)cc1OC	.	4.0%	.	2.3%
C=CCN(c1ccccc1Cl)S(=O)(=O)c1cccc(C(=O)NCCc2ccc(OC)cc2)c1	?	11.6µM*	?	?
Cc1cc(C)cc(C(=O)Nc2ccc(NC(=O)c3cccs3)cc2)c1	10µM*	-18.9%	?	?
Cc1cccnc1-c1cccc2c1OC(CNC(=O)C1CCCc3c1[nH]c1ccccc31)C2 (stereo not drawn)	-5.7%	.	-20.8%	.
CCOc1ccc(-n2c(-c3ccccc3)c[n+]3c2CCC3)cc1	-9.4%	?	1.6%	?
COc1ccccc1NC(=O)CSc1oc(-c2ccc(F)cc2)nc1S(=O)(=O)c1ccc(Br)cc1	14.1µM*	10.1%[46.1 µM]	?	4.5%[46.1 µM]
Cc1nn(-c2ccccc2)c(C)c1/C=N/NC(=O)CSc1nnc(SCc2ccc(Cl)cc2)s1	?	9.2µM*	?	?
COc1cc(C2c3cc4c(cc3OC(NNC(N)=S)C2C)OCO4)cc(OC)c1OC (stereo not drawn)	2.82µM*	?	?	?
CC1(C)CC(C(=O)N2CCOc3ccc(CN4CCN(Cc5ccccn5)CC4)cc3C2)CCO1 (stereo not drawn)	-12.2%	.	-6.8%	.
CCOc1ccc(S(=O)(=O)Nc2ccc(C(=O)NNC(=O)c3ccncc3)cc2)cc1	-1.3%	7.5%	-6.2%	28.5%
COc1cc2ncn(-c3cc(OCc4ccccc4C(F)(F)F)c(C(=O)N(C)C)s3)c2cc1OC	.	3.6%	.	.
O=C(NOC(=O)c1ccccc1F)c1ccc(OC(F)F)cc1	i	9.8%[46.1 µM]	-16.1%	?
C=CCn1c(SCc2csc(C)n2)nc2sc3c(c2c1=O)CCCC3	-4.0%	5.01µM*	-7.2%	?
CCOC(=O)c1c(C)n(C)c2cc(Br)c(OC)cc12	-16.4%	4.4%	-7.5%	3.7%[14.2 µM]
Nc1nc(N)c2cc(Sc3cccc(C(F)(F)F)c3)ccc2n1	7.08µM*	.	5.01µM*	.
Cc1cccnc1-c1cccc2c1OC(CNC(=O)Cc1c(C)noc1C)C2 (stereo not drawn)	-9.6%	.	-0.3%	.
CC12C=C(C=Cc3ccc(C(F)(F)F)cc3)C(C)(C1)C(c1ccc(C(F)(F)F)cc1)CC2=O (stereo not drawn)	.	.	.	6.4%[14.2 µM]
C#CCOCCOCCOCCNc1nc(N2CCN(C(=O)CCCCCCCCCCNC(=O)[C@H](CCCCN)n3cc(C[C@@H](C)CC)nn3)CC2)nc(N2CCN(C(=O)CCCCCCCCCCNC(=O)[C@@H]([C@H](C)O)n3cc(C)nn3)CC2)n1	11.2µM*	.	7.94µM*	.
CC(=O)N(c1ccc2ccccc2c1)C1SC(=O)N(c2cccc(C)c2)C1=O (stereo not drawn)	-7.1%	.	-9.0%	.
SMILES	VACV mCherry inh	Lassa entry inh	Vaccinia Venus	MARV entry inh
CC(=O)c1c(C)[nH]c(C(=O)OCc2ccccc2)c1C	-21.3%	?	-21.0%	?
Cc1ccc(CN2C(=O)N/C(=C\c3ccc(N4CCOCC4)cc3)C2=O)cc1	?	0.0461µM*	?	8.2%
CCC(=NCc1ccco1)c1c(O)n(-c2ccc(OC)cc2)c(=O)[nH]c1=O	-18.1%	1.64µM*	-12.0%	11.2%[46.1 µM]
O=C(CNC(=O)c1ccc(F)cc1)N/N=C/c1cc(Br)ccc1OCc1ccccc1	.	-9.7%	.	?
COc1ccc(CC2NCC(O)C2OC(C)=O)cc1 (stereo not drawn)	0.0089µM*	.	0.112µM*	.
O=C(NCC(c1ccco1)N1CCc2ccccc21)c1cccc([N+](=O)[O-])c1 (stereo not drawn)	?	5.62µM*	-16.0%	?
COC(=O)[C@@H]1CCCN1C(=O)c1c(OC)cc(=O)n2c1CCN(Cc1ccc3c(c1)OCCO3)CC2	-7.1%	.	-9.4%	.
c1ccc(-c2ccc([C@H](c3ccccc3)n3ccnc3)cc2)cc1	.	.	.	-55.7%
CN1Cc2c(N3CCOCC3)nc3sc(C(=O)c4ccc(Br)cc4)c(N)c3c2CC1(C)C	6.31µM*	?	-25.6%	?
Cc1cc2c(c(-c3ccc(Cl)cc3)c1)OC(CNC(=O)Cc1c(C)noc1C)C2 (stereo not drawn)	-14.5%	.	-10.1%	.
CCOc1ccccc1N(C)C(=O)Cn1ncc2c([nH]c3ccccc32)c1=O	-12.7%	-19.6%[46.1 µM]	-6.6%	6.31µM*
CCOC(=O)CSC1=C(C#N)[C@H](c2ccc3c(c2)OCO3)CC(=O)N1	.	.	.	15.8µM*
CC/C=C1/N=C2C(=O)N(C)C(=O)N=C2N(C)N1	1.78µM*	.	2.24µM*	.
COc1ccc(NC(=O)c2cccc(N3C(=O)C4C5C=CC(C6CC56)C4C3=O)c2)c(OC)c1 (stereo not drawn)	-4.7%	17.8µM*	-16.9%	?
O=C(N/N=C/c1cn(-c2cccs2)nc1-c1ccccc1)c1ccccc1O	12.6µM*	12.6µM*	?	16.4µM*
CC(NCc1ccc(OCc2ccc(Cl)cc2)cc1)C(O)c1ccccc1 (stereo not drawn)	?	?	?	12.6µM*
COc1ccc([C@H]2C(C#N)=C(SC)NC3=C2C(=O)CC(C)(C)C3)cc1	.	.	.	-8.3%
C=CC[C@@H]1C=CC(O/N=C/C[C@@H]2C=C[C@H](OC(C)=O)[C@@H](COC(C)=O)O2)[C@@H](CO)O1 (stereo partly drawn)	.	.	.	4.2%[14.2 µM]
COCCCNc1ncnc2sc(C(=O)N3CCOCC3)c(C)c12	-15.6%	.	-4.0%	.
Cc1ccccc1C(OCCN(C(C)C)C(C)C)c1ccccc1 (stereo not drawn)	-28.5%	3.98µM*	-23.9%	?
CCOC(=O)CCCCCC(=O)Nc1ccc2c(c1)CC(=O)N([C@H](C)CO)C[C@@H](C)[C@H](CN(C)Cc1ccc3c(c1)OCO3)O2	i	.	-20.0%	.
CC(C)(c1ccccc1)c1ccc(OCC(O)CN2CCCC2)cc1 (stereo not drawn)	-22.5%	?	?	2.82µM*
COc1cc(C)c(CN2CCOc3ccc(C(O)c4cccnc4)cc3C2)cc1C (stereo not drawn)	-8.5%	.	-4.4%	.
Cc1cccc(NC(=O)CSc2nc3nc4c(cc3c(=O)n2-c2ccccc2)CCCC4)c1	9.7%	-3.0%	-12.1%	10µM*
Cc1cccc(NC(=O)CSc2nc3ccccc3c(=O)n2C)c1	i	?	-11.3%	7.08µM*
COc1cccc(C(=O)Cn2c(Br)nc3c2c(=O)n(C)c(=O)n3C)c1	.	-5.0%	.	6.9%
Cc1ccc(S(=O)(=O)Oc2ccccc2/C=N/N=C(N)N)cc1	?	-16.4%	-14.9%	?

Screening results: PubChem BioAssay, National Center for Advancing Translational Sciences (NCATS)
